Screening data from PubChem.
PNC assembly inh: High Content Assay for Compounds that inhibit the Assembly of the Perinucleolar Compartment; PC3M PTB-GFP, PNC prevalence imaging, 16 h; active compounds read low; AID 2417, 2010; 3.1% of 140,000 active; activity change (PNC), negative = inhibition, % at 10 µM;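 active means readout at or below -70, meaning at least 70% loss of cells showing the perinucleolar compartment, a nuclear body marking cancer cells; inconclusive means readout between -30 and a set limit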;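 further: plate controls were DMSO wells for no effect and camptothecin positive control wells for full effect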
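PC3M cells stably expressing PTB-GFP, 750–1000 cells/well, treated 16 h at 37 °C with compound (23 nl of library stock), in duplicate. After paraformaldehyde fixation and Hoechst stain, imaged at 20x; PNC prevalence scored by image analysis.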
HPGD block: qHTS Assay for Inhibitors of HPGD (15-Hydroxyprostaglandin Dehydrogenase); purified HPGD, NADH fluorescence kinetic, PGE2 substrate; AID 894, 2007; Potency, µM, inactives show at the highest dose activity change, negative = inhibition, hits mostly inhibitors; 15-hydroxyprostaglandin dehydrogenase [NAD(+)] (Homo sapiens), P15428; 4.3% of 150,000 active; further: potency means the concentration at half of the fitted maximal effect
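NADH formation kinetics: reaction with 30 uM PGE2 and 1 mM NAD+ (final), 20 nM enzyme, Tris-HCl pH 8 with Tween 20, after 15 min compound preincubation at room temperature. Fluorescence change, last versus first of five reads.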
ALDH1A1 block: qHTS Assay for Inhibitors of Aldehyde Dehydrogenase 1 (ALDH1A1). Potency, µM (top dose mostly 75.3 µM), inactives show at the highest dose activity, negative = inhibition, usual class: inhibitors. Purified ALDH1A1, NADH fluorescence, propionaldehyde substrate. 7.3% of 220,000 active. Aldehyde dehydrogenase 1A1 (Homo sapiens), P00352. AID 1030, 2008;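 further: potency means the concentration at half of the fitted maximal effect; plate controls were no enzyme wells and a reference inhibitor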
Target sequence (P00352 whole entry, looked up): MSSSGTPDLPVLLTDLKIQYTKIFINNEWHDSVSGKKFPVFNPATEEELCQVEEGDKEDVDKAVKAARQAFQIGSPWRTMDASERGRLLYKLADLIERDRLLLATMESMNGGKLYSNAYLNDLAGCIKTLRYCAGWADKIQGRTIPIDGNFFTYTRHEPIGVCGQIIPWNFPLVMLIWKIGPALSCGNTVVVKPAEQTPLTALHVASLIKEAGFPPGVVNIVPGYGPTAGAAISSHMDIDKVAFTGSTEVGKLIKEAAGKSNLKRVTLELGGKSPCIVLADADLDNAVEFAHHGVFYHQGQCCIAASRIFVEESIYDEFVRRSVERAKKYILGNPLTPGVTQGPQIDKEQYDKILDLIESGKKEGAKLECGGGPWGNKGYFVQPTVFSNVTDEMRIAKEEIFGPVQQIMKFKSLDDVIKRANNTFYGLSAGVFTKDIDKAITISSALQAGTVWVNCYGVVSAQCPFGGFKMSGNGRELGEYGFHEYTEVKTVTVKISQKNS
Numbers without * were called inactive; ? = inconclusive; nt = not tested or not shown; [ ] = dose if it differs, or a comment. Only some compounds are listed: those with a hit (about 11% of all), similar ones and a draw of the others. Unless noted, the call rests on the fitted dose curve; in most records, active means well fitted inhibition curve with a large enough effect (not every such curve was filed as active); inconclusive means small, poorly fitted or top-dose-only effect, or another doubt; inactive means no such curve, though single readings can be large or run the other way. Unless noted, on the % scale 0 is the no-effect control and ±100 the full control effect.

SMILES	PNC assembly inh	HPGD block	ALDH1A1 block
CC(=O)c1cccc(N(CC(=O)NCC2CCCO2)C(=O)CCC(=O)Nc2cc(C)on2)c1 (stereo unspecified)	-100*	-12%	-9%
CC(C)c1nnc(NC(=O)CCC(=O)NCc2cccs2)s1	28	?	-7%
CC(C)(C)OC(=O)N/N=C\c1cccnc1	nt	nt	4%
O=C(NCc1ccc2c(c1)OCO2)C1CCN(S(=O)(=O)N2CCOCC2)CC1	68	-20%	?
Cn1c(Cc2cccs2)nnc1SCc1nc2ccccc2[nH]1	8	-15%	-2%
Nc1nc(=S)[nH]c2c1C1(CCCC1)Cc1ccccc1-2	22	13µM*	-10%
O=C(CSc1ccc(-c2ccncc2)nn1)N1CCCC1	nt	nt	7%
O=C(O)CS(=O)CC(=O)NCc1cccc(C(F)(F)F)c1 (stereo unspecified)	nt	nt	2%
CC/C(=N\NC(=O)c1ccc(-c2ccccc2)cc1)C12CC3CC(CC(C3)C1)C2	0	-25%	13µM*
CC1(C)SC2C(NC(=O)C(NC(=O)N3CCNC3=O)c3ccccc3)C(=O)N2C1C(=O)O (stereo unspecified)	nt	-9%	-4%
CCCCNc1ccc2nsnc2c1[N+](=O)[O-]	?	-22%	1%
CC(C)CC(=O)NC1(C(F)(F)F)C(=O)N(CC(C)C)C2=C1C(=O)CC(C)(C)C2 (stereo unspecified)	-28	-2%	7%
COc1ccc2cc(CN(CC3CCCO3)C(=S)NCc3ccco3)c(=O)[nH]c2c1 (stereo unspecified)	nt	nt	3.5µM*
C[C@H]1NC(=O)NC1=O	nt	4%	12%[20.9 µM]
CCOCCCNC(=O)Cc1c(C(=O)O)[nH]c2ccc(Cl)cc12	?	-13%	-5%
CCN1C(=O)c2cccc3c(NC(=O)c4ccc(S(=O)(=O)N5CCOCC5)cc4)ccc1c23	?	-13%	2µM*
CCOC(=O)C1CCCN(Cc2c(Cl)cccc2Cl)C1 (stereo unspecified)	?	11%	?
CC1CC=C2C(C#N)=C(N)C(C#N)(C#N)C(c3cccs3)C2C1 (stereo unspecified)	-17	-10%	?
Clc1ccc(OCc2cnc(Cl)s2)cc1	19	-7%	1%
CCOC(=O)c1c(-c2ccccc2)csc1NC(=O)c1ccc(S(=O)(=O)N2CCOCC2)cc1	?	?	0%
Cc1cc([N+](=O)[O-])c2c(c1C)C1C=CCC1C(c1ccccn1)N2 (stereo unspecified)	nt	nt	8.9µM*
O=C(CN1CCC(O)(c2ccc3c(c2)OCO3)CC1)OC1CCCCC1	-84*	6%	3%
Cc1ccc(Cl)cc1N	nt	-10%	-11%
Cc1ccc(NC(=O)/C=C/c2cccs2)c([N+](=O)[O-])c1	-26	-14%	1%
CCOC(=O)c1c(-c2ccc(-c3ccccc3)cc2)csc1NC(=O)C1C2CCC(O2)C1C(=O)O (stereo unspecified)	-17	14µM*	?
SMILES	PNC assembly inh	HPGD block	ALDH1A1 block
C=CCOc1c(Cl)cc(CNc2nccs2)cc1OC	nt	nt	13µM*
CN(C)C(=O)c1ccc(-c2cncnc2NCCN2CCOCC2)cc1	nt	-13%	-6%
O=C1OC(=O)c2ccccc21	nt	-5%	-14%
COc1cccc(C(=O)NCC(=O)N/N=C/c2cccs2)c1	1	-12%	2%
COc1ccc(C[C@H](O)CN2CCOCC2)cc1	nt	0%	-3%[13.5 µM]
CCOC(=O)C1C(=O)OC(C)(C)C1C(C)C(=O)c1ccc(C)cc1C (stereo unspecified)	nt	nt	5%
CC(C)COc1ccc(C(=O)Nc2sc3c(c2C(=O)O)CC(C)(C)OC3)cc1	nt	nt	20µM*
CC(C)[C@H](NC(=O)CNC(=O)OC(C)(C)C)C(=O)N[C@H](C=O)C(C)C	nt	nt	-4%
CN(C)CCNS(=O)(=O)c1ccc(N2CCN(c3ccc(F)cc3)CC2)c([N+](=O)[O-])c1	13	-8%	-2%
Cc1cccc(NC(=S)NNC(=O)c2ccccc2OC(F)F)c1	10	-11%	9.5µM*
COc1ccc(CCNC(=O)Cn2c(=O)n(-c3ccc(C)c(F)c3)c(=O)c3sccc32)cc1OC	nt	nt	6.3µM*
COC(=O)CC1(C(=O)OC)Oc2ccc(Br)cc2C(=O)N1c1cc(Cl)c(Cl)cc1Cl (stereo unspecified)	nt	nt	-5%
CN(C)S(=O)(=O)n1cnc(-c2ccccc2)c1-c1ccccc1	-117*	-7%	12%
Cc1cccc(NC(=O)/C=C/c2cccs2)n1	12	28µM*	?
CCN1CCN(CCCNC(=O)C2c3ccccc3C(=O)N(c3ccc(OC)cc3)C2c2ccc(OC)cc2)CC1 (stereo unspecified)	nt	nt	7%
